The panel holds about 83,000 compounds, 20% with a hit somewhere; the sample as a whole holds those more often.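 Compound tested at a single concentration for 48 hours in 96-well plates; a percent growth value below 10 was scored as active.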 The source made the active and inactive calls.
Tests used:
Test in all cases: NCI-60 one-dose screen, 48 h (100 = growth as untreated, 0 = no growth, -100 = all killed)
Details in all cases: 10 µM unless noted
SR leukemia = test system: SR leukemia
RPMI-8226 leukemia = test system: RPMI-8226 leukemia
OVCAR-8 ovarian = test system: OVCAR-8 ovarian
OVCAR-5 ovarian = test system: OVCAR-5 ovarian
OVCAR-4 ovarian = test system: OVCAR-4 ovarian
SK-OV-3 ovarian = test system: SK-OV-3 ovarian
IGROV1 ovarian = test system: IGROV1 ovarian
OVCAR-3 ovarian = test system: OVCAR-3 ovarian
HS 578T breast = test system: HS 578T breast
NCI/ADR-RES ovarian = test system: NCI/ADR-RES ovarian
T-47D breast = test system: T-47D breast
BT-549 breast = test system: BT-549 breast
MDA-MB-435 melanoma = test system: MDA-MB-435 melanoma
SW-620 colon = test system: SW-620 colon
MCF7 breast = test system: MCF7 breast
HCT-116 colon = test system: HCT-116 colon
HCC-2998 colon = test system: HCC-2998 colon
KM12 colon = test system: KM12 colon

Measured: growth

N#Cc1c(-c2ccccc2)nc2c(c(-c3ccccc3)nn2-c2ccccc2)c1-c1ccc(N2CCCCC2)cc1
inactive: SR leukemia 114% | RPMI-8226 leukemia 107% | OVCAR-8 ovarian 98.4% | OVCAR-5 ovarian 102% | OVCAR-4 ovarian 105% | SK-OV-3 ovarian 104% | IGROV1 ovarian 104% | OVCAR-3 ovarian 111% | HS 578T breast 109% | NCI/ADR-RES ovarian 100% | T-47D breast 94.5% | BT-549 breast 104% | MDA-MB-435 melanoma 99.9% | SW-620 colon 99.2% | MCF7 breast 100% | HCT-116 colon 94.2% | HCC-2998 colon 107% | KM12 colon 103%

C=C(C)[C@@H]1CC[C@]2(C(=O)N3CCN(C)CC3)CC[C@]3(C)[C@H](CC[C@@H]4[C@@](C)(CCC(=O)O)[C@H](C(=C)C)CC[C@]43C)[C@@H]12
inactive: SR leukemia 56.9% | RPMI-8226 leukemia 58.6% | OVCAR-8 ovarian 88.9% | OVCAR-5 ovarian 111% | OVCAR-4 ovarian 97% | SK-OV-3 ovarian 89.6% | IGROV1 ovarian 104% | OVCAR-3 ovarian 88.8% | HS 578T breast 86.7% | NCI/ADR-RES ovarian 92.4% | T-47D breast 85.7% | BT-549 breast 96.8% | MDA-MB-435 melanoma 93.6% | SW-620 colon 99.7% | MCF7 breast 82.8% | HCT-116 colon 68.2% | HCC-2998 colon 93.8% | KM12 colon 68.7%

COC(=O)/C(CCC=C(C)C)=C1\[C@@H](OC(C)=O)C[C@@]2(C)[C@H]1C/C(=N/O)[C@H]1[C@@]3(C)CC/C(=N\O)[C@@H](C)[C@@H]3CC[C@@]12C
inactive: SR leukemia 66.2% | RPMI-8226 leukemia 46.3% | OVCAR-8 ovarian 90.4% | OVCAR-5 ovarian 135% | OVCAR-4 ovarian 97.3% | SK-OV-3 ovarian 107% | IGROV1 ovarian 100% | OVCAR-3 ovarian 93.8% | HS 578T breast 94.3% | NCI/ADR-RES ovarian 102% | T-47D breast 82.9% | BT-549 breast 95.5% | MDA-MB-435 melanoma 98.6% | SW-620 colon 106% | MCF7 breast 55.1% | HCT-116 colon 101% | HCC-2998 colon 110% | KM12 colon 103%

COc1ccc(Nc2ncc(C#N)c(NCCCNC(=O)C3CCC3)n2)cc1
inactive: SR leukemia 46.3% | RPMI-8226 leukemia 85.8% | OVCAR-8 ovarian 64% | OVCAR-5 ovarian 79.6% | OVCAR-4 ovarian 77.7% | SK-OV-3 ovarian 77.6% | IGROV1 ovarian 54.4% | OVCAR-3 ovarian 70.2% | HS 578T breast 47.7% | NCI/ADR-RES ovarian 83.1% | T-47D breast 109% | BT-549 breast 70.6% | MDA-MB-435 melanoma 68.5% | SW-620 colon 41.5% | MCF7 breast 63.7% | HCT-116 colon 50.1% | HCC-2998 colon 97.2% | KM12 colon 64.2%

NC(=O)c1ccccc1OCC(=O)Nc1ccc(Cl)c(Cl)c1
inactive: SR leukemia 71.4% | RPMI-8226 leukemia 66.5% | OVCAR-8 ovarian 91.9% | OVCAR-5 ovarian 119% | OVCAR-4 ovarian 96.5% | SK-OV-3 ovarian 96.9% | IGROV1 ovarian 84.2% | OVCAR-3 ovarian 95.4% | HS 578T breast 98.7% | NCI/ADR-RES ovarian 107% | T-47D breast 79.8% | BT-549 breast 93.2% | MDA-MB-435 melanoma 103% | SW-620 colon 102% | MCF7 breast 79.7% | HCT-116 colon 100% | HCC-2998 colon 103% | KM12 colon 100%

CCOC(=O)CC[C@H](NC(=O)c1ccc(N(C)Cc2cnc3nc(N)nc(N)c3n2)c2ccccc12)C(=O)OCC
inactive: SR leukemia 31.8% | RPMI-8226 leukemia 23% | OVCAR-8 ovarian 23.9% | OVCAR-5 ovarian 55.6% | OVCAR-4 ovarian 91.1% | SK-OV-3 ovarian 50.7% | IGROV1 ovarian 24.5% | OVCAR-3 ovarian 45.4% | HS 578T breast 58% | NCI/ADR-RES ovarian 39.3% | T-47D breast 53.9% | BT-549 breast 51.1% | MDA-MB-435 melanoma 37.4% | SW-620 colon 22% | MCF7 breast 18.4% | HCT-116 colon 20.4% | HCC-2998 colon 35.6% | KM12 colon 23.8%

COc1ccc(/C=C2\c3cc(OC)c(OC)c(OC)c3CC[C@@H]2O)cc1F
inactive: RPMI-8226 leukemia 28.1% | OVCAR-8 ovarian 25.4% | OVCAR-5 ovarian 76.2% | OVCAR-4 ovarian 57% | SK-OV-3 ovarian 22.4% | IGROV1 ovarian 43% | HS 578T breast 37.3% | T-47D breast 43.6% | BT-549 breast 23% | SW-620 colon 28% | MCF7 breast 18.4% | HCC-2998 colon 35.7% | KM12 colon 22.9%
active: SR leukemia 3.9% | OVCAR-3 ovarian 4.82% | NCI/ADR-RES ovarian 8.8% | MDA-MB-435 melanoma -35.6% | HCT-116 colon 8.9%

CNC(=O)c1cc(Oc2ccc3c(c2)sc2nc(-c4cc(C(F)(F)F)cc(C(F)(F)F)c4)cn23)ccn1
inactive: SR leukemia 34% | RPMI-8226 leukemia 50.1% | OVCAR-8 ovarian 36.1% | OVCAR-5 ovarian 91.4% | OVCAR-4 ovarian 24.8% | SK-OV-3 ovarian 46.7% | IGROV1 ovarian 74.1% | OVCAR-3 ovarian 68.3% | HS 578T breast 49.4% | NCI/ADR-RES ovarian 68.3% | T-47D breast 30.6% | BT-549 breast 52.9% | MDA-MB-435 melanoma 60.8% | SW-620 colon 64.9% | MCF7 breast 51.1% | HCT-116 colon 36.3% | HCC-2998 colon 74.3% | KM12 colon 69.5%

Reference: PubChem BioAssay (NCI)
